# In all, about 270,000 compounds went through this assay and about 5,800 (2.1%) were called active. Inconclusive results (about 16%) are left out. Calls come from the whole dose curve; as a rule, active = well fitted inhibition curve with a large enough effect; inconclusive = small, poorly fitted or top-dose-only effect; inactive = flat fitted curve, though single readings scatter. The full list was thinned out, with actives kept by preference.
# Molecular target: Microtubule-associated protein tau (Homo sapiens) (UniProt P10636)
# Sequence (P10636 561-689 P618L limits assumed): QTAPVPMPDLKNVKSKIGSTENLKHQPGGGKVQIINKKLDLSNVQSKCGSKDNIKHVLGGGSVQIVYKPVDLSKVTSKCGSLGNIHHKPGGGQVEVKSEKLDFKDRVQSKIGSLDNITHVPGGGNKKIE
# Test: qHTS for Inhibitors of Tau Fibril Formation, Thioflavin T Binding; note: nearly all actives have a fitted effect of over 55% in size
# Settings: recombinant tau K18 P301L (four-repeat tau fragment), heparin-induced fibrillization, ThT fluorescence; series mostly up to 57.4 µM; activity, negative = inhibition: at the top concentration
# In short: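 K18 P301L tau (15 uM + 0.24 uM Alexa 594-tagged), heparin 20 uM, NaOAc pH 7, 6 h 37 C; ThT 30 uM, 1 h RT, ex 450/em 510 nm.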
# % is set by controls: 0 for no effect and ±100 for the full control effect; potency is the fitted concentration of half-maximal effect.
Structure (SMILES),"activity, negative = inhibition",Potency
CN1/C(=C\C(=O)c2cccnc2Cl)C(C)(C)c2ccccc21,-12.7% (inactive),
O=C(c1ccc(Cl)c([N+](=O)[O-])c1)N1CCN(c2ccccc2)CC1,4.34% (inactive),
Cc1cccc(NC(=O)N2CCC(CN3CCc4ccccc4C3)CC2)c1C,2.46% (inactive),
CCCCOC(=O)/C(C#N)=C/c1ccc(-c2cccc(C(F)(F)F)c2)o1,-16.5% (inactive),
CCOC(=O)Cc1csc(NC(=O)CSc2ccc(Br)cc2)n1,5.76% (inactive),
COc1ccc(Cl)cc1C(=O)NNC(=S)NC1CCCC1,-2.82% (inactive),
C/C(=N\Nc1cccc(C(=O)O)c1)c1ccc2c(c1)Nc1ccccc1S2,,5.01 µM (active)
CCCOc1ccc(N2CC(C(=O)Nc3ccccn3)CC2=O)cc1 (centres undefined),-8.67% (inactive),
CCCN1C(=O)C(O)(CC(=O)c2ccc(CC)cc2)c2cc(Br)ccc21 (centres undefined),-7.54% (inactive),
COC(=O)c1ccccc1NC(=O)C(Cc1ccccc1)N1Cc2ccccc2C1=O (centres undefined),-8.51% (inactive),
O=C(CSc1ccc([N+](=O)[O-])cn1)Nc1ccc(N2CCOCC2)cc1,7.95% (inactive),
Cc1ccc(CCNC(=O)c2nnc(Cc3cccc(F)c3)o2)cc1,-13.6% (inactive),
Cc1ccc(NS(=O)(=O)c2ccc(N/N=C/c3ccccc3OCC(=O)O)c([N+](=O)[O-])c2)c(C)c1,,12.6 µM (active)
CCn1cc2nc(SCc3ccccc3Cl)n(CCc3ccccc3)c(=O)c2n1,-12.5% (inactive),
CCOC(=O)c1c(C)oc2nc(C)nc(N(CC(C)C)CC(C)C)c12,-13.6% (inactive),
Cc1ccc(N2CC(NC(=O)Cc3cccs3)CC2=O)cc1 (centres undefined),-5.96% (inactive),
c1ccc(CSc2nnc(-c3ccco3)c(-c3ccco3)n2)cc1,,7.94 µM (active)
COCCNC(=O)c1ccccc1NS(=O)(=O)c1ccc(C)c([N+](=O)[O-])c1,5.22% (inactive),
COc1ccc(C)cc1NC(=O)C(=O)NCCc1sc(-c2cccc(C)c2)nc1C,-12.3% (inactive),
CCOc1ccccc1CNC(=O)c1ccc2c(c1)nc1n2CCC(C)C1 (centres undefined),,inactive
COc1ccc(N(C(=O)c2cccnc2)S(=O)(=O)c2ccc3c(c2)n(C)c(=O)n3C)cc1,-3.49% (inactive),
CCCNC(=O)C1CC(=O)N(c2ccc(OCC(=O)Nc3cccc(C)c3C)cc2)C1 (centres undefined),-8.32% (inactive),
CN(C)c1ccc(/C=C/C(=O)c2ccc(C(C)(C)C)cc2)cc1[N+](=O)[O-],-1.69% (inactive),
O=C(Nc1cc(S(=O)(=O)N2CCOCC2)ccc1Cl)c1cc(=O)c2ccccc2o1,1.79% (inactive),
Cc1nnc(C)n1-c1ccc(C(=O)Nc2cccc(Br)c2)cc1,-13.8% (inactive),

Structure (SMILES),"activity, negative = inhibition",Potency
Cc1cc(C)cc(NC(=O)c2cnc3sc(N4CCCC4)nn3c2=O)c1,3.36% (inactive),
COc1ccc(CCNc2nc(-c3ccc(Cl)cc3)cc(C(F)(F)F)n2)cc1OC,-16.6% (inactive),
COc1ccc(NS(=O)(=O)c2cc(NC(=O)/C=C/c3cc(OC)c(OC)c(OC)c3)ccc2N2CCCCC2)cc1,-3.88% (inactive),
O=[N+]([O-])c1cccc(S(=O)(=O)N2CCCCCC2)c1,-12.3% (inactive),
CCn1cc(C(=O)OCC(=O)Nc2cc(C)cc(C)c2)c(=O)c2ccc(C)nc21,-9.74% (inactive),
Cn1c(=O)oc2cc(S(=O)(=O)CCC(=O)NCCc3ccc(Cl)cc3)ccc21,-5.87% (inactive),
O=c1[nH]c2ccccc2n2c(-c3ccccc3)nnc12,,10 µM (active)
N#C/C(=C\c1ccc(N2CCOCC2)o1)C(=O)N1CCOCC1,-14.6% (inactive),
CCCCN=C1C([N+](=O)[O-])=CC=C2C1=NC1(CCCCC1)N2O,,8.91 µM (active)
Cc1ccc(Cl)cc1NC(=O)Cc1ccc(-n2c(C)nc3cccnc32)cc1,-0.615% (inactive),
COc1cccc(NC(=O)c2ccc3nc(CCc4ccccc4)oc3c2)c1,-15.7% (inactive),
COc1cc(C(=O)NCCc2csc3nc(-c4ccccc4C)nn23)cc(OC)c1OC,-11.2% (inactive),
Cc1ccc(NS(=O)(=O)c2ccc(C)c(NC(=O)COc3ccc4ccccc4c3)c2)c(C)c1,-18.9% (inactive),
COc1cc(NC(=O)Cn2c(=O)n(Cc3ccco3)c(=O)c3oc4ccccc4c32)cc(OC)c1,8.95% (inactive),
O=C(Nc1ccccc1)Nc1ccccc1C(=O)NCc1ccco1,-5.07% (inactive),
COc1ccc(NC(=O)Nc2cccc(-c3noc(C)n3)c2)cc1,-6.06% (inactive),
O=[N+]([O-])c1ccc(N2CCN(c3ccc(O)cc3)CC2)c(Cl)c1,,6.31 µM (active)
NS(=O)(=O)c1ccc(NC(=S)NC(=O)c2cccc(Br)c2)cc1,-1.11% (inactive),
COc1cccc(CNS(=O)(=O)c2cc3c(cc2C)n(C)c(=O)c(=O)n3C)c1,-7.39% (inactive),
Cc1ccc2c(c1)-c1c(cnn1CC(=O)Nc1ccccc1C#N)CO2,-7.6% (inactive),
CC(=O)Nc1ccc(NC(=O)c2sc3nc4c(c(-c5ccc(C)cc5)c3c2N)CCC4)cc1,-8.97% (inactive),
O=C(Nc1ccc(N2CCOCC2)cc1)c1ccc(-c2ccccc2[N+](=O)[O-])o1,,2.24 µM (active)
c1ccc(-c2oc3ncnc(N4CCOCC4)c3c2-c2ccccc2)cc1,-4.32% (inactive),
COCCCNC(=O)c1ccc(NC(=O)c2nsc3ccccc23)cc1,-4.75% (inactive),
CCc1cccc(NC(=O)c2cnc(N3CCOCC3)c3ccccc23)c1,-10.2% (inactive),

Structure (SMILES),"activity, negative = inhibition",Potency
O=C(Nc1nnc(SCc2ccccc2)s1)c1ccco1,-8.61% (inactive),
CCCCc1nc(NCc2ccccc2)c(C#N)c2c1CCCC2,-11.9% (inactive),
COc1cc(Cl)c(NC(=O)CC(C)S(=O)(=O)c2cc3c(cc2C)NC(=O)CO3)c(OC)c1 (centres undefined),2.57% (inactive),
COc1ccc(NC(=O)c2cc3cc(C)ccc3n2C)cc1,-5.29% (inactive),
Oc1c(C(c2ccccc2Cl)N2CCOCC2)sc2nc(-c3ccco3)nn12 (centres undefined),-12.2% (inactive),
COc1ccc2cc1Oc1ccc(cc1)C[C@H]1c3cc(c(OC)cc3CCN1C)Oc1c(O)c(OC)cc3c1[C@H](C2)N(C)CC3,9.57% (inactive),
CCOC(=O)c1cnc2c(C)cc(C)cc2c1Nc1ccc(N2CCOCC2)cc1,,11.2 µM (active)
CCOc1ccc(NCCC(=O)c2ccc3c(c2)OCO3)cc1,,15.8 µM (active)
Cc1ccc(C(=O)Cn2cc([N+](=O)[O-])nc2C)cc1,-1.76% (inactive),
CCC(Sc1nc2n[nH]c(C)c2c(=N)n1-c1ccccc1Cl)C(=O)N(CC)CC (centres undefined),-9.58% (inactive),
O=C(Nc1ccccc1Cl)N1CCC(CN2CCCC2)CC1,0.871% (inactive),
COc1ccc(N2CCN(C(=O)CSc3ncnc4c3cnn4-c3ccc(OC)cc3)CC2)cc1,-11.1% (inactive),
Cc1ccccc1CNC(=O)CSc1nnc(C)c2c(C)n(-c3ccccc3)nc12,-7.02% (inactive),
CCCN(CCC)C(=O)Cn1c(=O)n(-c2ccc(Cl)cc2)c(=O)c2c3c(sc21)CCCCC3,2.08% (inactive),
Cc1cc(C=O)c(C)n1-c1ccc(NC2CCCCC2)c([N+](=O)[O-])c1,,14.1 µM (active)
O=C(NC1CCCCC1)c1cc([N+](=O)[O-])ccc1N1CCOCC1,-5.97% (inactive),
CCCS(=O)(=O)c1ncc(Cl)c(C(=O)Nc2scc(-c3ccccc3)c2C(=O)OCC)n1,,7.94 µM (active)
COc1ccccc1CNC(=O)C(=O)NCC(c1ccco1)S(=O)(=O)c1ccc(F)cc1 (centres undefined),-8.71% (inactive),
Nc1ccccc1Sc1ccc(C(F)(F)F)cc1[N+](=O)[O-],-12.6% (inactive),
O=C(Nc1nc2cc3c(cc2s1)OCCO3)c1cccc(S(=O)(=O)N2CCOCC2)c1,-8.31% (inactive),
COc1cccc(NC(=O)c2ccc3c(SCC(=O)O)c4c(nc3c2)CCCC4)c1,0.652% (inactive),
O=C(Nc1ccccc1Cl)N1CCC(CN2CCCCC2)CC1,0.774% (inactive),
OCCN1CCN(C(=S)c2ccc(-c3ccccc3)cc2)CC1,-13.5% (inactive),
CN=c1scc(-c2cc(OC)ccc2OC)n1/N=C/c1c(C)[nH]c2ccccc12,,14.1 µM (active)
Oc1c(Cl)cc(Cl)c(Cl)c1Cc1c(O)c(Cl)cc(Cl)c1Cl,,20 µM (active)

Structure (SMILES),"activity, negative = inhibition",Potency
CCc1nc(NCCO)c(C#N)c2c1CCCC2,-1.9% (inactive),
O=C(Oc1ccccc1C(=S)N1CCCCC1)c1cc([N+](=O)[O-])cc([N+](=O)[O-])c1,,25.1 µM (active)
CCCCC(C(=O)OCC(=O)c1ccc(OC)cc1)N1C(=O)c2ccccc2C1=O (centres undefined),-3.63% (inactive),
Cc1ccc(S(=O)(=O)Nc2nc3ccccc3s2)cc1[N+](=O)[O-],-21.2% (inactive),
Cc1ccc(C)c(CNC(=O)c2cc3ccccn3n2)c1,-8.43% (inactive),
COc1ccc(CCNC(=O)CCCn2c(=O)c3ccccc3n(Cc3ccc(F)cc3Cl)c2=O)cc1OC,-15.2% (inactive),
O=C(CCN1C(=O)c2ccccc2C1=O)Nc1cccc(F)c1,-9.93% (inactive),
CCOc1cccc(/C=N/N2C(=O)CSC2=S)c1O,,22.4 µM (active)
COc1ccc2c(c1)C(C)=CC(C)(C)N2C(=O)Nc1ccccc1,,28.2 µM (active)
Cc1ccc(NC(=O)Nc2ccccc2)c(Br)c1,0.764% (inactive),
CC1CCCCN1CCCNC(=O)Cn1ncc2c([nH]c3ccccc32)c1=O (centres undefined),-18.3% (inactive),
COc1ccc(/C=C2\SC(=S)N(CC(=O)NNC(=O)c3ccncc3)C2=O)cc1,-17.1% (inactive),
COc1ccc(C)cc1N(C)C(=O)c1c(C)oc2ncnc(N3CCOCC3)c12,-4.51% (inactive),
CN(C)c1ccc(/C=N/Nc2cc(N3CCOCC3)nc(N3CCOCC3)n2)cc1,,7.94 µM (active)
CCN1CCC(N(Cc2ccc(F)cc2)C(=O)Nc2cc(C)ccc2C)CC1,-6.42% (inactive),
COc1c(O)ccc2c1CN1CCc3cc4c(cc3C1C2)OCO4 (centres undefined),,22.4 µM (active)
O=C(c1ccncc1)c1ccc([N+](=O)[O-])cc1,0.754% (inactive),
CCCCN(CC)CCCNC(=O)Cn1ncc2c([nH]c3ccc(C)cc32)c1=O,-6.43% (inactive),
CCOC(=O)c1c(-c2cccc(C)c2)csc1NC(=O)c1c(-c2ccccc2)noc1C,4.1% (inactive),
O=C(CN1CCN(c2ccccn2)CC1)N1CCc2ccccc21,-14.3% (inactive),
CSc1ccccc1NC(=O)CN(C)CC(=O)Nc1ccc(Cl)cc1[N+](=O)[O-],-20.7% (inactive),
COc1ccc(C(=O)Nc2nc(-c3ccc(S(=O)(=O)N4CCOCC4)cc3)cs2)cc1,-6.13% (inactive),
Cc1[nH][nH]c(=O)c1C(c1ccc(-c2ccc(Cl)cc2)o1)c1c(C)[nH][nH]c1=O,,7.08 µM (active)
CCS(=O)(=O)N1CCC(n2c(C)nc3cccnc32)CC1,-1.27% (inactive),
